Laboratory results published in the OligoGym collection.

target: ETS1; assay: pooled miR-30 sensor sort-seq; sequence = guide strand; settings: shRNA
Also: reference of the scale not given here.

Row | Sequence | sensor-assay potency score (higher = more potent)
1 | TTTCTTTGCTGCTTGGAGTTAA | -0.637
2 | TTTTTGTCGTAATAGTAGCGTA | -0.88
3 | TTCTTGTTTGATAGCAAAGTAG | -1.22
4 | TTCTTTAGTGAAACCACTGAAA | -0.218
5 | TAACTTGATATGGTTTCACATC | -1.41
6 | TAGCAAAGTAGTCATTCTGCAA | -0.233

target: EYA3; assay: as above; settings: shRNA

Row | Sequence | sensor-assay potency score (higher = more potent)
7 | TTAATCTCTGCAGTGCTTCCTT | 0.585
8 | TTGAGTCTGCTGTAGTGTCTGG | -0.331
9 | TTTTCCTGGACTGATCATCAGT | -0.683
10 | TAGTGTCTGGTATTGAGTCTGT | -0.308
11 | TAGTCTGACCTGTGACTCCAAA | -0.964
12 | TTTGGTAGCACTATAGATGTTC | 0.549
13 | ATCACTGTTAGTCTGACCTGTG | 0.133
14 | TTTCTTCCATTGTTAAACCTGA | -0.4
15 | TTGCTAGTCATGTTTTTCCTGG | -0.514
16 | TTGTGAGGTATAATCATTGGAT | -0.583
17 | TTCTGCTCTTAATCTCTGCAGT | -0.462
18 | TTCTAATTCACTGTCTTGGGAA | -0.169
19 | TAGTTTGCTCTCCTGATTCCTG | -0.14
20 | TCTGGTATTGAGTCTGTCCAGG | -0.468
21 | TTGCTCTCCTGATTCCTGCATC | -0.293
22 | TTTACTTGGTGTAGTCTGGGAC | -0.478
23 | TATAATCATTGGATGAGCGAGG | -0.793
24 | TAATCCTGGTTTGAGATGCTGG | -0.375
25 | TTTAATGCAGTTCCTAACCAGG | -1.16
26 | TAGATTTCTCTCACTTTCCGGT | 0.197
27 | TTAGTCTGACCTGTGACTCCAA | -0.459
28 | TAGTCCATATAGGAGAACCTTG | -1.31
29 | TTGACTTATAGTTTGCTCTCCT | 0.627

target: F2R; assay: as above; settings: shRNA

Row | Sequence | sensor-assay potency score (higher = more potent)
30 | TTACACATACATCACACTCTAT | -0.0427
31 | AAACACTAGAACTTCTACGCAC | 0.254
32 | TTCCTGAGAAGAAATGACCGGG | 0.496
33 | TAATAACTTAAACCTTGCCGTC | -1.01
34 | TATCACATTCTGCTTTGCCAGT | -0.848
35 | TTACTTGCCATCAACTGCCCAC | -0.043
36 | TAAACTTTTCTTTTTAACCTCC | 0.474
37 | TTATTCAGGTTACTAGAGCAGG | -0.622
38 | ATAGACACATAACAGACCGTGG | -0.63
39 | TTTCATGGTCATTACCTCCTAG | 0.0335
40 | TTAATAACTTAAACCTTGCCGT | 0.203
